Source: PubChem BioAssay (National Center for Advancing Translational Sciences (NCATS))
An excerpt weighted towards active compounds, which were near 4.7% of everything screened.
D3 antag: blocks the human D3 dopamine receptor; P35462; D3R cells, DiscoveRx beta-arrestin luminescence, antagonist mode; active compounds read low; max response, negative = inhibition, %; hit rate 2.5% among 360,000; AID 652054; in the data active = max response below about -50%; inconclusive = no clear call, values can overlap the other calls; note: % is set by controls: 0 for no effect and ±100 for the full control effect
Target sequence (P35462 whole entry, looked up): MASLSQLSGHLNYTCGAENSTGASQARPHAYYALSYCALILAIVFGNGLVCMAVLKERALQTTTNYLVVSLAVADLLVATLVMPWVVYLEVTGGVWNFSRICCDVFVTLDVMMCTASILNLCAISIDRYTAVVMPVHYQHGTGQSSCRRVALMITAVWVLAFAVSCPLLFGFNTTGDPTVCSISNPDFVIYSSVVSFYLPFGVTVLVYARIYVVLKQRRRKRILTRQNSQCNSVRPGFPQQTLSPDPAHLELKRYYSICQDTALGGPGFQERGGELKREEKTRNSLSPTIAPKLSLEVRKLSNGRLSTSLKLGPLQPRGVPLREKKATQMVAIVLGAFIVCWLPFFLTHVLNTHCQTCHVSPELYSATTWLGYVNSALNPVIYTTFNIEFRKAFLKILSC
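Cells expressing the human receptor were seeded at 1500 cells/well, incubated overnight at 37 degrees C in 5% CO2, then exposed to library compounds with dopamine controls for 90 minutes at 37 degrees C before luminescent detection.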
DRD3 agonist: agonists of human D3 dopamine receptor. D3R DiscoveRx beta-arrestin cells, luminescence, 90 min. P35462. hit rate 0.58% among 410,000. max activation, %; in the data active = max activation above about 30%; note: 0% is about no effect
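Agonist-mode cell screen: cells plated at 1500/well and incubated overnight at 37 °C, then exposed to library compounds for 90 min at 37 °C. Detection reagent was added for 30–60 min at room temperature, and luminescence was read.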
TGFb inhibitor: TGF-b pathway inhibition; Potency, µM (doses to about 46.1 µM), inactives show top-dose activity, negative = inhibition, actives largely listed as inhibitors; HepG2 CAGA-GFP TGF-b/SMAD3 reporter, GFP fluorescence, 18 h; TGF-beta stimulated, 500 pg/mL final; hit rate 1.2% among 410,000; note: potency is the fitted concentration of half-maximal effect; % is set by controls: 0 for no effect and ±100 for the full control effect; nearly all actives have a fitted effect of over 65% in size
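Read-out: total well GFP (ex488/em500-530) summed from mean per-cell fluorescence. Cells: HEPG2 CAGA-GFP, 1% FBS DMEM, 18 h at 37 degrees C with 500 pg/mL final TGF-beta. Unstimulated wells served as the full-inhibition control; stimulated DMSO wells = 0%.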
HepG2 tox-1: HepG2 cytotoxicity, counter-screen for TGF-b inhibitors. HepG2 CAGA-GFP viability, ATP luminescence, 18 h. Potency, µM (top dose mostly 46.1 µM), for inactives: at the highest dose activity change, negative = cytotoxicity, hits mostly cytotoxic. hit rate 0.76% among 410,000. AID 588856; note: potency is the fitted concentration of half-maximal effect
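HepG2 CAGA-GFP cells (1000/well, DMEM with 1% FBS) received compound, then TGF-beta at 500 pg/mL final, and were incubated 18 hours at 37 degrees C. Viability was read by CellTiter-Glo luminescence. Media-only wells were set as complete cell-killing and DMSO as no toxicity.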
ATXN2 expr inh: inhibitors of ATXN2 expression; HEK-293 ATXN2-luciferase reporter, luminescence, 24 h; Potency, µM (series often up to 57 µM), for the others: top-dose activity change, negative = inhibition, most hits filed as inhibitors; hit rate 0.72% among 360,000; AID 1745845; note: potency is the fitted concentration of half-maximal effect; % is set by controls: 0 for no effect and ±100 for the full control effect; nearly all actives have a fitted effect of over 55% in size
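qHTS (up to 57 uM final) was run with 24 h compound exposure of reporter cells at 37 °C. Each well was multiplexed: SteadyGlo luminescence measured ATXN2-luciferase expression after a fluorogenic Gly-Phe-AFC viability readout (25 uM final).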
S2 tox: viability counter-screen for ATXN expression inhibitors; S2 cells (HEK-293 line with an ATXN2-luciferase reporter) viability, CellTiter-Fluor protease fluorescence, 24 h; hit rate 0.49% among 400,000; Potency, µM (doses to about 56.7 µM), hits mostly cytotoxic; AID 651635; note: potency is the fitted concentration of half-maximal effect; nearly all actives have a fitted effect of over 40% in size
TGFb CAGA inh: TGF-b pathway inhibition, cherry-pick retest; shares compounds with TGFb inhibitor; HepG2 CAGA-GFP TGF-b reporter, GFP fluorescence, 18 h; cells stimulated with TGF-beta, 500 pg/mL; Potency, µM (titrated, usually from 46.1 µM), for the others: at the top dose activity, negative = inhibition, actives largely listed as inhibitors; hit rate 63% among 1,600; note: potency is the fitted concentration of half-maximal effect; % is set by controls: 0 for no effect and ±100 for the full control effect; nearly all actives have a fitted effect of over 65% in size
HepG2 tox-2: counter-screen for TGF-b inhibitors: cytotoxicity in HepG2 cells; shares compounds with TGFb inhibitor; HepG2 CAGA-GFP viability, ATP luminescence, 18 h; cells stimulated with TGF-beta, 500 pg/mL; Potency, µM (highest dose often 46.1 µM), without a hit: at the top dose activity, negative = cytotoxicity, actives largely listed as inhibitors; hit rate 27% among 1,600; AID 720535; note: potency is the fitted concentration of half-maximal effect; % is set by controls: 0 for no effect and ±100 for the full control effect; nearly all actives have a fitted effect of over 70% in size
CCL64 TGFb inh: blocks TGF-b signaling in CCL64 reporter cells. shares compounds with TGFb inhibitor. CCL64 CAGA-GFP reporter, TGF-b stimulated, GFP fluorescence, 18 h. Potency, µM (highest dose often 46.1 µM), for the others: at the highest dose activity, negative = inhibition, actives largely listed as inhibitors. hit rate 41% among 1,600; note: potency is the fitted concentration of half-maximal effect; nearly all actives have a fitted effect of over 65% in size
TGFb COP inh: validation of TGF-b inhibitors in HepG2 COP promoter reporter. shares compounds with TGFb inhibitor. Potency, µM (series often up to 46.1 µM), for the others: at the top dose activity, negative = inhibition, most hits filed as inhibitors. AID 720537. hit rate 3% among 1,600. HepG2 COP-GFP TGF-b reporter, GFP fluorescence, 18 h; cells stimulated by added recombinant TGF-beta; note: potency is the fitted concentration of half-maximal effect; nearly all actives have a fitted effect of over 70% in size
* hit, by the source's call; i = inactive; ? = inconclusive; nt = not tested or not shown; [ ] = another dose, or the depositor's remark. Unless noted, calls come from the whole dose curve; as a rule, active = well fitted curve in the direction sought with a large enough effect; inconclusive = small, poorly fitted or top-dose-only effect, or another doubt; inactive = no such curve, though single readings can be large; an effect the other way counts as inactive or inconclusive.

SMILES	D3 antag	DRD3 agonist	TGFb inhibitor	HepG2 tox-1	ATXN2 expr inh	S2 tox	TGFb CAGA inh	HepG2 tox-2	CCL64 TGFb inh	TGFb COP inh
CC(C)C(=O)Nc1ccc(/C=C2\C=Cc3ccccc32)cc1	nt	nt	11%	9%	nt	nt	nt	nt	nt	nt
CC(=O)Nc1ccc(NC2=C(Cl)C(=O)c3ccccc3C2=O)cc1	-102*	-13	3.5µM*	3.5µM*	?	nt	5.2µM*	15µM*	2.9µM*	?
COc1ccc(/C=C2/CSC/C(=C/c3ccc(OC)c(OC)c3)C2=O)cc1OC	-50*	1	6.3µM*	-3%	5.6µM*	4µM*	1.3µM*	3.3µM*	2.3µM*	9%
O=C(CCNc1ccc(Br)cc1)c1cccc([N+](=O)[O-])c1	-22	-11	13µM*	13%	1%	i	18µM*	-15%	-6%	15%
Cc1cc(Nc2ccccc2)nc(NCc2ccccc2)n1	?	-9	10µM*	-55%	?	i	4%	?	15µM*	63%
O=C1C(NS(=O)(=O)c2cccs2)=C(N2CCN(Cc3ccccc3)CC2)C(=O)c2ccccc21	1	-18	8.9µM*	10µM*	nt	i	?	-24%	-10%	16%
Cc1[nH]nc2c1C(c1ccc(-c3ccc(Cl)cc3)o1)C(C#N)=C(N)O2 (centres undefined)	-2	-3	?	-84%	4%	?	nt	nt	nt	nt
CCO[C@@H]1OC(C(=O)NCc2ccccc2)=C[C@H](c2ccc(Br)cc2)[C@H]1CCCO	9	-20	?	-3%	?	?	?	-12%	?	7%
CC(=O)Nc1ccc(S(=O)(=O)N2CCN(Cc3nc4sc(C)c(C)c4c(=O)[nH]3)CC2)cc1	-6	2	?	-7%	-12%	i	-6%	-11%	16%	-15%
O=C(/C=C/c1cccc([N+](=O)[O-])c1)c1ccc([N+](=O)[O-])o1	-137*	-63	1.3µM*	4.5µM*	?	3.5µM*	2.9µM*	8.2µM*	1.6µM*	?
Cc1cc(C)nc(N(C#N)CC(=O)c2ccccc2)n1	5	3	4%	-26%	-14%	?	nt	nt	nt	nt
CCCCNc1sc(S(=O)(=O)CC)nc1S(=O)(=O)c1ccc(C)cc1	nt	2	?	-25%	-7%	i	nt	nt	nt	nt
CN(/N=C/c1ccc([N+](=O)[O-])o1)c1ccccc1	-28	-12	?	13%	-19%[11.3 µM]	i	nt	nt	nt	nt
O=C(Nc1cccc2cccnc12)C(Cl)(Cl)Cl	nt	nt	6%	2%	nt	nt	nt	nt	nt	nt
CCc1ccc(OCC(=O)Nc2ccc(-c3cc4ccccc4oc3=O)c(OC)c2)cc1	86	10	?	-5%	-18%	?	?	-13%	9%	12%
COc1ccc(-c2ccc(C(=O)NCc3ccccc3)c3occc23)c(C)c1	-23	2	?	-32%	-20%	i	nt	nt	nt	nt
Cc1ccccc1CN1[C@H]2CCCC[C@@H]2OCCS1(=O)=O	nt	nt	2%	18%	nt	nt	nt	nt	nt	nt
CNC(=S)N1C2CCCC1CC(NC(=O)c1ccc(C)cc1)C2 (centres undefined)	96	1	-3%	-16%	nt	i	nt	nt	nt	nt
Cc1csc2c(N3CCN(C(=O)NC(C)(C)C)CC3)ncnc12	21	15	?	-21%	0%	i	nt	nt	nt	nt
CC(=O)Nc1cc(C(=O)OCC(=O)c2ccc(Cl)cc2Cl)ccc1C	2	18	-16%	0%	1%	i	nt	nt	nt	nt
O=C1C(Cl)=C(Nc2ccc3cn[nH]c3c2)C(=O)c2ccccc21	-120*	-11	0.63µM*	1.1µM*	20µM*	14µM*	1.6µM*	3.3µM*	4.6µM*	6.5µM*
COCCCOc1cc(NCc2ccccc2)c2ncn(C(C)C)c2c1	6	-6	7%	-2%	-3%	i	nt	nt	nt	nt
COc1cc(CN2CCCC(CO)(Cc3ccccc3F)C2)ccc1O (centres undefined)	?	-20	-7%	-5%	-1%	i	nt	nt	nt	nt
NC(=O)CC(NC(=O)Cc1cccc2ccccc12)c1ccc(N2CCc3ccccc3C2)c([N+](=O)[O-])c1 (centres undefined)	-20	0	13µM*	-25%	?	35µM*	?	?	?	45%
